Choline anaer gr – blocks anaerobic gram-negative growth on choline. Gram-negative bacterium anaerobic choline minimal medium, absorbance growth; stronger effect = lower value. calls only. actives 0.2% (n = 55,000); call rule not given here
Calls only; . = inactive; + = active, no number. Only a selection was taken, and hits are over-represented in it overall.

SMILES	Choline anaer gr
Cc1[nH]c(C)c(S(=O)(=O)N2CCC(C(=O)Nc3ccc(F)c(Cl)c3)CC2)c1C(=O)N1CCCC1	.
O=C(NCc1ccnc(N2CCCCC2)c1)Nc1ccc(F)c(Cl)c1	+
Cc1[nH]c(C)c(S(=O)(=O)N2CCC(C(=O)Nc3ccc(Cl)cc3)CC2)c1C(=O)N1CCCC1	.
O=C(c1ccc(NC2CCCC2)nn1)N1CCc2ccccc21	.
COc1ccc(N(Cc2nc3nc(C)cc(=O)n3[nH]2)S(=O)(=O)c2ccc(Cl)cc2)cc1	.
COc1cccc(C2Nc3ccccc3-n3c(-c4ccccc4)c4c(=O)n(C)c(=O)n(C)c4c32)c1O (stereo unspecified)	.
CN1CCc2c(sc(NC(=O)CN3C(=O)c4ccccc4C3=O)c2-c2nc3ccccc3s2)C1	.
CN(C)c1ccc(NC(=O)c2ccccc2Cl)c(C(=O)O)c1	+
CC1(C)C(=O)N(CC(=O)N2CCN(c3ccccc3)CC2)c2ccc(S(=O)(=O)N3CCCC3)cc21	.
Cn1c(=O)c2cn3c(c2n(C)c1=O)C(c1ccc(O)c(O)c1)Nc1ccccc1-3 (stereo unspecified)	.
O=C(NCc1ccnc(N2CCSCC2)c1)Nc1ccc(F)cc1F	.
COc1ccccc1CNC(=O)c1ccc(N2CCCC2)c(NC(=O)Nc2ccccc2Cl)c1	.
O=C1Nc2ccccc2C1Cc1ccccc1F (stereo unspecified)	.
CC(C)c1ccc(-c2noc(SCC(=O)Nc3ccccc3Cl)n2)cc1	.
Clc1ccc(-c2ccc(CNCCCn3ccnc3)o2)cc1	.
CCSc1nn(CC(=O)Nc2ccccc2F)c(N)c1S(=O)(=O)c1ccccc1	.
CCOc1c(C(=O)OC)sc2ccc(NC(=O)NCc3cccc(OC)c3)cc12	.
CCOC(=O)CNC(=O)Cn1c(=O)c2c(OCC)c(C)cnc2n(C)c1=O	.
CC1CCN(c2nc3ncnc(SCC(=O)NCCC4=CCCCC4)c3s2)CC1	.
CCCN1CCN(c2ccc(NC(=O)c3ccccc3Cl)c(C(=O)O)c2)CC1	.
Cc1[nH]c(C)c(S(=O)(=O)N2CCC(C(=O)N3CCc4ccccc43)CC2)c1C(=O)N1CCCCC1	.
COc1ccccc1NC(=O)NCc1ccnc(N2CCCCC2)c1	+
O=C1c2ccccc2Sc2cc(-c3noc(-c4ccncc4)n3)ccc2N1C1CC1	.
O=C(Nc1ccc(N2CCC(Cc3ccccc3)CC2)cc1C(=O)O)c1ccccc1Cl	+
CCCCN(C)c1ccc(NC(=O)C2CC2)c(C(=O)O)c1	.
SMILES	Choline anaer gr
Cc1[nH]c(C)c(S(=O)(=O)N2CCC(C(=O)N3CCC(C)CC3)CC2)c1C(=O)N1CCCCC1	.
COc1cc(CC2C(=O)Nc3ccccc32)cc(Cl)c1OC (stereo unspecified)	.
CC(C)NC(=O)c1nsc(C(=O)NCC2CC2)c1N	.
COc1cccc(CNC(=O)c2cc(-c3ccc(F)cc3)[nH]c2C)c1	.
O=C(Nc1ccc(N2CCN(C3CCCCC3)CC2)cc1C(=O)O)c1ccccc1Cl	.
O=C(COc1ccc(Cl)cc1-n1cnnc1)Nc1ccccc1	.
CCN1CCN(C(=O)[C@@H]2CCCN2C(C)=O)CC1	.
Cc1noc(-c2ccc(S(=O)(=O)N3CCCCC3C)s2)c1C (stereo unspecified)	.
Cc1cc(N(C)C)n2nc(CN3CCCC(C)C3)nc2n1 (stereo unspecified)	.
Cc1nn(-c2ccc3nnc(C)n3n2)c2c1C(c1ccc(F)cc1)CC(=O)N2 (stereo unspecified)	.
COc1ccccc1NC(=O)Nc1ccc(Nc2cc(N3CCCC3)nc(C)n2)cc1	.
Cc1noc2nc[nH]c(=O)c12	+
CCN1CCN(c2ccc(NC(=O)c3ccccc3Cl)c(C(=O)O)c2)CC1	.
Cc1noc(C)c1CCNC(=O)CCSCc1cnn(-c2ccccc2)c1-n1cccc1	.
Cc1ccc(NC(=O)CSc2nnc(-c3ccncc3)o2)cc1Cl	.
CC(C)Oc1ccc(C(=O)Nc2ccc3c(c2)CCCN3S(=O)(=O)c2ccccc2)cc1	.
Cc1cc(-c2cc(S(=O)(=O)N3CCN(C4CCCCC4)CC3)c(C)s2)n[nH]1	.
CN1CCc2c(sc(NC(=O)C3CC3)c2-c2nc3ccccc3s2)C1	.
Cc1ccc(-c2noc(C3CCCN3C(=O)C3CCN(S(=O)(=O)c4ccc(C)cc4)CC3)n2)cc1 (stereo unspecified)	.
Cc1ccc(C2Nc3ccccc3-n3cc4c(=O)n(C)c(=O)n(C)c4c32)c(O)c1 (stereo unspecified)	+
Cc1cccc(N2CCN(c3ccc(NC(=O)c4ccccc4Cl)c(C(=O)O)c3)CC2)c1C	.
CN(CCCNC(=O)C1CCN(c2nn3c(=O)c4c(nc3s2)CCCC4)CC1)C1CCCCC1	.
CCN(CC)CCCCN1c2ccccc2Oc2ccc(Cl)cc21	+
Cc1[nH]c(C)c(S(=O)(=O)N2CCC(C(=O)Nc3ccc(F)cc3)CC2)c1C(=O)N1CCCC1	+

Source: PubChem BioAssay (ICCB-Longwood Screening Facility, Harvard Medical School)
